KLK7 zymogen act: activates the human kallikrein-7 zymogen. 370,000 tested, 0.9% active. purified proKLK7, EDANS-DABCYL substrate fluorescence; 100% is mature enzyme control, 0% vehicle. P49862. activation, % at 7 µM. AID 652039;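 active = activation above the mean of all tested compounds plus 3 SD, computed per campaign excluding outliers beyond control limits, cut at about 13% in these data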
Target sequence (P49862 whole entry, looked up): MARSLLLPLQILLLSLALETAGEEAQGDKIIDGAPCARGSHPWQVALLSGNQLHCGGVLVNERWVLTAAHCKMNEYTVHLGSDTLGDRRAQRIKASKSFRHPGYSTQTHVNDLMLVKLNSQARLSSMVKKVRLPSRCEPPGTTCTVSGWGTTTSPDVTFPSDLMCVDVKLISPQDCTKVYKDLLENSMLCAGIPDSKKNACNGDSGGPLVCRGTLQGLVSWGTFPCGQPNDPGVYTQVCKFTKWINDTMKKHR
MsrA inhibitor: inhibitors of bovine MsrA; purified bovine MsrA, absorbance read-out; inhibition, % at 15.5 µM; 360,000 tested, 0.75% active; AID 651718; in the data active = inhibition above about 4.5%
SMARCA2 activ: increases SMARCA2 function in MMTV reporter cells; activation, % at 9.1 µM; 370,000 tested, 1% active; AID 652017; MG213 cells, MMTV-luciferase reporter, dexamethasone, overnight; in the data active = activation above about 7.8%
bovine MsrA act: activates bovine MsrA enzyme | activation, % at 10.6 µM | purified bovine MsrA, absorbance read-out | 360,000 tested, 0.3% active; in the data active = activation above about 7.5%
SMARCA2 conf: SMARCA2 activation, confirmation screen | shares compounds with SMARCA2 activ | activation, % at 9.1 µM | MG213 cells, MMTV-luciferase with dexamethasone, luminescence, overnight; MG213 cells expressing E1A, Rb sequestered; DMSO wells 0%, reference activator 100% | 3,500 tested, 30% active | AID 652260;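 active = activation above its plate's cutoff, the mean activation of tested wells plus 3 SD, cut at about 7.9% in these data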
VP16 Luc act: activates GAL4-VP16 luciferase, flagging SMARCA2 activator hits; shares compounds with SMARCA2 activ; HEK293 GAL4-VP16 pG5luc reporter, luciferase luminescence; scaled: DMSO wells 0%, SAHA wells 100%; activation, % at 9.1 µM; 3,500 tested, 41% active; AID 686939;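 active = activation above the solvent-only control well mean plus 3 SD, averaged across control plates, cut at about 5.2% in these data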
Of the large screens only hits and unclear results are named; the others gave an inactive call (follow-up assays come after a bar, where shown). Rows were chosen to be rich in hits. Some 2.8% of all compounds tested hit in one or more screens of this group.

CNC(=O)C[C@H]1C(=O)N(c2ccccc2)C[C@@H]1CSC	none
Cc1ccc(C2=NNC3(CCOC(C)(C)C3)S2)cc1 (stereo not given)	SMARCA2 activ 10.9 | SMARCA2 conf 9.9 | VP16 Luc act inactive
CCc1cc(C(=O)c2ccc(OC)cc2)c(NC(=O)COCC(=O)O)s1	none
CC1Cc2ccccc2N1C(=O)/C=C/c1cccc(F)c1 (stereo not given)	SMARCA2 activ 8.2 | SMARCA2 conf inactive | VP16 Luc act 9.9
Cc1cccc(NC(=O)CSc2nnc(-c3cnccn3)n2Cc2ccco2)c1	none
CCOc1cccc(/C=C/c2ccc3cccc(O)c3n2)c1OC	SMARCA2 activ 14 | SMARCA2 conf inactive | VP16 Luc act 28
CCCCCOc1ccc(C(=O)N(Cc2ccco2)C2CCS(=O)(=O)C2)cc1 (stereo not given)	SMARCA2 activ 8.9 | SMARCA2 conf inactive | VP16 Luc act inactive
COc1ccc(OC)c(-n2c(O)cnc2Nc2nc(C)cc(C)n2)c1	none
Oc1ccc(-c2cn3ccccc3n2)cc1	none
COC(=O)Nc1ccc2ncn(C)c(=O)c2c1	SMARCA2 activ 9.9 | SMARCA2 conf inactive | VP16 Luc act inactive
O=C(Nc1ccccc1F)C1(c2ccccc2)CC1(Cl)Cl (stereo not given)	SMARCA2 activ 9.9 | SMARCA2 conf inactive | VP16 Luc act inactive
Cc1sc2nc(CN3CCCC3)nc(NCc3ccncc3)c2c1C	none
O=C(Nc1ccccn1)c1csc2c1CCCC2	SMARCA2 activ 11 | SMARCA2 conf inactive | VP16 Luc act 6.5
COc1cc(C(=O)N2CCCCC2c2cc(C(=O)NC(C)C)no2)cc(OC)c1C (stereo not given)	none
O=C(CC1OC(=O)c2ccccc21)Nc1cc(Cl)ccc1N1CCOCC1 (stereo not given)	none
N#Cc1cccc(C(=O)C(=O)N2CCCN(Cc3ccc(F)cc3)CC2)c1	none (no result: bovine MsrA act)
C[C@H](O)[C@@H]1CN2CCc3ccc(-c4ccc5c(c4)OCO5)cc3[C@@H]2C[C@@H]1N(C)C(=O)NC1CCCCC1	none (no result: bovine MsrA act)
CCOc1ccc(C2=Nn3c(nnc3-c3ccco3)SC2)cc1	none
O=C(CN1CCCCC1)Nc1ccc(S(=O)(=O)c2ccc(NC(=O)CN3CCCCC3)cc2)cc1	none
Nc1[nH]c(C(=O)c2ccccc2)c(-c2cccc(C(F)(F)F)c2)c1C(=O)c1c[nH]c2ccccc12	none (no result: bovine MsrA act)
CCc1cc2c(=O)c(-c3nc4ccccc4[nH]3)coc2c(CN2CCCCC2)c1O	none
O=C(/C=C/c1ccco1)NC(=S)Nc1cccc(C(=O)O)c1	SMARCA2 activ 8.4 | SMARCA2 conf inactive | VP16 Luc act inactive
CCN(CC)CCCNc1nc2ccccc2c2nc(-c3ccncc3)nn12	SMARCA2 activ 22.8 | SMARCA2 conf 35.2 | VP16 Luc act inactive
N#CC(Cc1cccs1)c1nc2ccccc2[nH]1 (stereo not given)	SMARCA2 activ 8.6 | SMARCA2 conf inactive | VP16 Luc act inactive
S=C(N=Nc1ccccc1)NNc1ccccc1	SMARCA2 activ 10 | SMARCA2 conf 14 | VP16 Luc act 7.7
COc1ccc(C2=Nn3c(nnc3-c3ccccc3Cl)SC2)cc1OC1CCCC1	none
Cc1ccc(NC(=O)CSc2cccc[n+]2[O-])c([N+](=O)[O-])c1	SMARCA2 activ 8.4 | SMARCA2 conf inactive | VP16 Luc act inactive
Cc1ccc(OC(=O)CCS(=O)(=O)c2ccc(C)cc2)cc1	none
COc1ccc(C2=Nn3c(nnc3-c3ccccc3OC)SC2)cc1OC	SMARCA2 activ 16 | SMARCA2 conf 16 | VP16 Luc act 12
O=C1c2cccc3c2C2(O)c4c1cccc4C(=O)c1cccc(c12)C3=O	SMARCA2 activ 8.1 | SMARCA2 conf inactive | VP16 Luc act inactive
COc1ccc(-c2cc(C#N)nc(Cl)n2)cc1	MsrA inhibitor 5.1, SMARCA2 activ 21.2 | SMARCA2 conf 40.9 | VP16 Luc act inactive
CCOC(=O)CCCSc1nc(-c2ccc3c(c2)OCO3)cc(C(F)(F)F)c1C#N	SMARCA2 activ 8.7 | SMARCA2 conf inactive | VP16 Luc act inactive
COC(=O)[C@]12C[C@H](CC(=O)N3CCCCC3)C(=O)N(Cc3cccc4ccccc34)C1=C[C@H](C(C)C)O[C@@H]2C1CC1	none (no result: MsrA inhibitor, bovine MsrA act)
Cc1cc(-c2n[nH]c(=S)n2N=Cc2cccc(Oc3ccccc3)c2)n[nH]1	none (no result: MsrA inhibitor, bovine MsrA act)
COc1ccc2c(c1OC)C(=O)N(c1cccc(C(F)(F)F)c1)C2	SMARCA2 activ 8.5 | SMARCA2 conf inactive | VP16 Luc act 8.9
CN1/C(=C\C(=O)c2cccnc2)Sc2ccccc21	SMARCA2 activ 13 | SMARCA2 conf inactive | VP16 Luc act 9.1
c1ccc(N=Nc2ccc3cccccc2-3)cc1	SMARCA2 activ 9.6 | SMARCA2 conf 14 | VP16 Luc act 13
COc1cc2ccccc2cc1C(=O)Nc1nccs1	none

Screens as filed in PubChem.
